PubChem BioAssay (NCI)
This is part of a sample that, as a whole, favours compounds with a hit. Of some 79,000 tested, about 15% had one in any assay. The source made the active and inactive calls. No stated cut-off is given here; in the data, active means growth inhibition above about 70%; inactive means the rest.

Assay: NCI Yeast Anticancer Drug Screen. Data for the rad50 strain (AID 155);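 further: 0% = growth of vehicle-only cultures of the same strain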
Conditions: S. cerevisiae rad50 strain growth inhibition, active compounds read high
Description: Growth inhibition of yeast strains with defined genetic alterations is measured as a screen for potential anti-cancer activity. Selected strains with alterations in DNA damage repair or cell cycle control were exposed to compounds and growth inhibition was measured relative to vehicle treated controls. The strain used in this assay is rad50

[1] = at 5.0 µM (retest, dose inferred, filed as 0.5)
[2] = at 50.0 µM (retest, dose inferred, filed as 5.0)

Measured: growth inhibition

O=C(Nc1cc(Cl)ccc1Cl)C(Cl)(Cl)Cl
inactive: at 1.2 µM 2% | at 3.7 µM 6% | [1] 16% | at 11.0 µM 13% | at 33.0 µM 26% | [2] 41% | at 50.0 µM 53.9% | at 100.0 µM 26%

[Pt].c1ccc(P(CCP(c2ccccc2)c2ccccc2)CCP(c2ccccc2)c2ccccc2)cc1
inactive: at 1.2 µM -13% | at 3.7 µM 11% | [1] 22% | at 11.0 µM 23%
active: at 33.0 µM 94% | [2] 90% | at 50.0 µM 79% | at 100.0 µM 93%

CC1(C)N=C(N)N=C(N)N1c1cccc(N)c1.[Sn]
inactive: at 1.2 µM 5% | at 3.7 µM 6% | [1] 24% | at 11.0 µM 6% | at 33.0 µM 24% | [2] 36% | at 50.0 µM 9.35% | at 100.0 µM 36%

CC[C@@]1(O)C(=O)OCc2c1cc1n(c2=O)Cc2cc3ccccc3nc2-1
active: at 1.2 µM 97% | at 3.7 µM 97% | [1] 97% | at 11.0 µM 96% | at 33.0 µM 96% | [2] 97% | at 50.0 µM 86.9% | at 100.0 µM 95%

[Br][Cd][Br].c1ccc([PH+](c2ccccc2)c2ccccc2)cc1.c1ccc([PH+](c2ccccc2)c2ccccc2)cc1
inactive: [1] 29%
active: [2] 95% | at 50.0 µM 97.5%

COc1ccc2c(c1O)C13CCN(C)C(C2)C12C=CC(=O)C3c1c(O)ccc(O)c12 (configuration not stated)
active: at 50.0 µM 76.7%
inactive: [1] -2% | [2] 59%

COC(=O)CC1(C(=O)O)CC2(Cl)C(Cl)=C(Cl)C1(Cl)C2(Cl)Cl (configuration not stated)
inactive: [1] 4% | [2] 30% | at 50.0 µM 65.9%

Oc1ccc2ccccc2c1O
inactive: [1] 13% | at 50.0 µM 66.4%
active: [2] 81%

C/C(=N\N=C(/[Se])N1CC2CCC(CC2)C1)c1ccccn1
inactive: [1] 62%
active: [2] 79% | at 50.0 µM 87.5%
